These results are taken from PubChem BioAssay (NCATS).

Molecules are shown by their SMILES. Inconclusive results are not listed. Unmarked numbers belong to inactive results. Calls of active or inactive are those of the source. Calls come from the whole dose curve; as a rule, active = well fitted inhibition curve with a large enough effect; inconclusive = small, poorly fitted or top-dose-only effect; inactive = no such curve, though single readings can be large or run the other way.
Note: nearly all actives have a fitted effect of over 35% in size.
Potency is the fitted concentration of half-maximal effect.

The first experiment in a line: BET inhibitor-based combinations targeting novel dependencies in MECOM-rearranged (r) AML: SET-2 cell line (AID 2202231).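 For viability: plate controls were DMSO treated cells for no effect and wells without cells for full effect.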 The conditions noted are these: SET-2 AML cells viability, CellTiter-Glo luminescence, 48 h; viability: active compounds read low, concentration not given here. The essentials:
(§1)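 500 cells/well; 11-pt dose curve; 48 h, standard incubator; CellTiter-Glo luminescence after 15 min RT; DMSO/empty-well normalization; AUC plus Z-AUC (mean-centered within each line).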
As for `Cn1c(COP(=O)(NCCBr)NCCBr)cnc1[N+](=O)[O-]`, the viability was 123%.

Regarding `CN1C(=O)COc2c(C(=O)NC3CN4CCC3CC4)cc(Cl)cc21` (stereo unspecified), the viability was 95.7%.

Regarding `C[C@@H]1CC[C@@]2(OC1)O[C@H]1C[C@H]3[C@@H]4CC=C5C[C@@H](O[C@@H]6O[C@H](CO)[C@@H](O[C@@H]7O[C@@H](C)[C@H](O)[C@@H](O)[C@H]7O)[C@H](O)[C@H]6O[C@@H]6O[C@@H](C)[C@H](O)[C@@H](O)[C@H]6O)CC[C@]5(C)[C@H]4CC[C@]3(C)[C@H]1[C@@H]2C`, the Potency was 8330 nM (active).

As for `CC(C)[C@]12O[C@H]1[C@@H]1O[C@@]13[C@@]1(C)CCC4=C(COC4=O)[C@@H]1C[C@@H]1O[C@@]13C2=O`, the Potency is 83.3 nM (active).

For `COc1cc(C(=O)N2CC[C@@H](O)[C@@H](N)C2)cc2nc(-c3cc4ccccc4n3CC3CC3)n(C)c12`, the viability is 103%.

As for `CN(C)NC(=O)CCC(=O)O`, the viability was 87.9%.

With `C[C@]12CC[C@H]3[C@@H](CC[C@@]45O[C@@H]4C(O)=C(C#N)C[C@]35C)[C@@H]1CC[C@@H]2O`, the viability is 112%.

Take `COc1cc([C@@H]2c3cc4c(cc3[C@@H](O)C3COC(=O)C32)OCO4)cc(OC)c1O` (stereo partly specified): the Potency was 468 nM (active).

Consider `Clc1ccccc1C(c1ccccc1)(c1ccccc1)n1cccn1`, for which the viability was 90.1%.

For `COc1cc2cc(c1Cl)N(C)C(=O)C[C@H](OC(=O)C(C)C)[C@]1(C)O[C@@H]1[C@H](C)[C@@H]1C[C@@](O)(NC(=O)O1)[C@H](OC)/C=C/C=C(\C)C2`, the Potency is 2.1 nM (active).

`C[C@H]1[C@H](O)[C@@H](C)/C=C/C=C/CC/C=C/C=C/C=C/C=C/[C@H](O[C@@H]2O[C@H](C)[C@@H](O)[C@H](N)[C@@H]2O)C[C@@H]2O[C@](O)(C[C@@H](O)[C@H](O)CC[C@@H](O)C[C@@H](O)C[C@@H](O)CC(=O)O[C@H]1C)C[C@H](O)[C@H]2C(=O)O`: the viability is 99%.

`COC(=O)[C@]12CCC(C)(C)C[C@H]1[C@H]1C(=O)C=C3[C@@]4(C)C=C(C#N)C(=O)C(C)(C)[C@@H]4CC[C@@]3(C)[C@]1(C)CC2`: the Potency is 2350 nM (active).

Take `O=C(Nc1ccncc1)C(=O)c1cn(Cc2ccc(Cl)cc2)c2ccccc12`: the Potency was 525 nM (active).

With `c1ccc2c(CN3CCNCC3)cccc2c1`, the viability was 115%.

`N[C@@H]1C[C@H]1c1ccccc1`: the viability was 95.9%.

In the case of `CC(C)CC(N(C)C)C1(c2ccc(Cl)cc2)CCC1` (stereo unspecified), the viability was 99.9%.

As for `C/C(=C\c1csc(C)n1)[C@@H]1C[C@@H]2O[C@]2(C)CCC[C@H](C)[C@H](O)[C@@H](C)C(=O)C(C)(C)[C@@H](O)CC(=O)O1`, the Potency is 18.6 nM (active).

On to `CC1(C)C(=O)N(c2ccc(C#N)c(C(F)(F)F)c2)C(=S)N1Cc1ccc(-c2cn[nH]n2)cc1`, for which the Potency is 16600 nM (active).

A short description of another experiment: BET inhibitor-based combinations targeting novel dependencies in MECOM-rearranged (r) AML: OCI-AML3 cell line (AID 2202232). The conditions noted are these: CellTiter-Glo luminescence, 48 h; Potency: OCI-AML3 viability; series mostly up to 46 µM. The method in brief:
as §1
`COc1cc2c(cc1F)C(c1ccccc1Cl)=Nc1c(n[nH]c1C)N2`: the Potency was 3720 nM (active).

With `CCOP(=O)(OCC)C(C)NC(=O)N(CCCl)N=O` (stereo unspecified), the Potency entry is “inactive”.

As to `Cc1c(N)nc([C@H](CC(N)=O)NC[C@@H](N)C(N)=O)nc1C(=O)N[C@H](C(=O)N[C@@H](C)[C@H](O)[C@@H](C)C(=O)N[C@@H](C(=O)NCCc1nc(-c2nc(C(=O)NCCC[S+](C)C)cs2)cs1)[C@@H](C)O)C(O[C@H]1O[C@H](CO)[C@H](O)[C@@H](O)[C@H]1O[C@H]1O[C@H](CO)[C@@H](O)[C@H](OC(N)=O)[C@@H]1O)c1cnc[nH]1` (stereo partly specified), the Potency entry was “inactive”.

As for `O=C(NCCCNc1nc(Nc2ccc(N3CCOCC3)cc2)ncc1C1CC1)C1CCC1`, the Potency was 14800 nM (active).

Take `C/C=C(\C)C(=O)N[C@@H](c1ccccc1)[C@@H](O)C(=O)O[C@H]1C[C@@]2(O)[C@@H](OC(=O)c3ccccc3)[C@@H]3[C@]4(OC(C)=O)CO[C@@H]4C[C@H](O)[C@@]3(C)C(=O)[C@H](OC(C)=O)C(=C1C)C2(C)C`: the Potency is 13.2 nM (active).

For the compound `Cc1[nH]ncc1-c1cc2nc([C@@H]3CC4CCN3CC4)[nH]c(=O)c2s1`, the Potency was 9340 nM (active).

Take `COC12C(COC(N)=O)C3=C(C(=O)C(C)=C(N)C3=O)N1CC1C2N1C` (stereo unspecified): the Potency entry was “inactive”.

As to `C=C(C)[C@@H]1CCC(C)=C[C@H]1c1c(O)cc(CCCCC)cc1O`, the Potency was 20900 nM (active).

For the compound `CC(C)C[C@H](CN)CC(=O)O`, the Potency result was “inactive”.

With `Clc1ccccc1C(c1ccccc1)(c1ccccc1)n1cccn1`, the Potency entry is “inactive”.

As for `C[C@@H]1O[C@@H](O[C@@H]2C=C3CC[C@@H]4[C@H](CC[C@]5(C)[C@@H](c6ccc(=O)oc6)CC[C@]45O)[C@@]3(C)CC2)[C@H](O)[C@H](O)[C@H]1O`, the Potency is 14.8 nM (active).

With `O=C(Nc1ccncc1)C(=O)c1cn(Cc2ccc(Cl)cc2)c2ccccc12`, the Potency was 417 nM (active).

On to `CO/C1=C/C(C)=C\[C@@H](C)[C@@H](O)[C@@H](C)C/C(C)=C\C=C/[C@H](OC)[C@@H]([C@@H](C)[C@@H](O)[C@H](C)[C@@]2(O)C[C@@H](O)[C@H](C)[C@@H](C(C)C)O2)OC1=O`, for which the Potency was 124 nM (active).

As for `CCCCCCC(C)(C)c1cc(O)c2c(c1)OC(C)(C)C1CC=C(CO)C[C@H]21` (stereo partly specified), the Potency was 26300 nM (active).

Take `C[C@]12COC(=O)C[C@@H]1CC[C@@H]1[C@@H]2CC[C@@]2(C)[C@H]1CC[C@]2(C)O`: the Potency result was “inactive”.

With `O=c1cccc2n1CC1CNC[C@H]2C1`, the Potency entry is “inactive”.

Turning to `Cn1c(CCCCCCC(=O)NO)nc2cc(N(CCCl)CCCl)ccc21`, the Potency was 2350 nM (active).

As to `CC1(C)C(=O)N(c2ccc(C#N)c(C(F)(F)F)c2)C(=S)N1Cc1ccc(-c2cn[nH]n2)cc1`, the Potency is 11800 nM (active).
